KCNQ2 pot = KCNQ2 (rat) channel potentiation | AID 2239 | CHO-K1 KCNQ2, FluxOR thallium flux fluorescence; stronger effect = higher value | O88943 | B-score at 10 µM | 310,000 compounds, 0.54% hits;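 active = fluorescence ratio B-score at least 3 SD of library B-scores, with initial fluorescence B-score within 3 of them, cut at about 5.3 in these data; same plate scores as AID 2156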;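 note: B-score of peak minus minimum over baseline fluorescence ratio after K+ and Tl+ stimulus; positive B-score means potentiation of KCNQ2 with more thallium influx and brighter signal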
Target sequence (O88943 whole entry, looked up): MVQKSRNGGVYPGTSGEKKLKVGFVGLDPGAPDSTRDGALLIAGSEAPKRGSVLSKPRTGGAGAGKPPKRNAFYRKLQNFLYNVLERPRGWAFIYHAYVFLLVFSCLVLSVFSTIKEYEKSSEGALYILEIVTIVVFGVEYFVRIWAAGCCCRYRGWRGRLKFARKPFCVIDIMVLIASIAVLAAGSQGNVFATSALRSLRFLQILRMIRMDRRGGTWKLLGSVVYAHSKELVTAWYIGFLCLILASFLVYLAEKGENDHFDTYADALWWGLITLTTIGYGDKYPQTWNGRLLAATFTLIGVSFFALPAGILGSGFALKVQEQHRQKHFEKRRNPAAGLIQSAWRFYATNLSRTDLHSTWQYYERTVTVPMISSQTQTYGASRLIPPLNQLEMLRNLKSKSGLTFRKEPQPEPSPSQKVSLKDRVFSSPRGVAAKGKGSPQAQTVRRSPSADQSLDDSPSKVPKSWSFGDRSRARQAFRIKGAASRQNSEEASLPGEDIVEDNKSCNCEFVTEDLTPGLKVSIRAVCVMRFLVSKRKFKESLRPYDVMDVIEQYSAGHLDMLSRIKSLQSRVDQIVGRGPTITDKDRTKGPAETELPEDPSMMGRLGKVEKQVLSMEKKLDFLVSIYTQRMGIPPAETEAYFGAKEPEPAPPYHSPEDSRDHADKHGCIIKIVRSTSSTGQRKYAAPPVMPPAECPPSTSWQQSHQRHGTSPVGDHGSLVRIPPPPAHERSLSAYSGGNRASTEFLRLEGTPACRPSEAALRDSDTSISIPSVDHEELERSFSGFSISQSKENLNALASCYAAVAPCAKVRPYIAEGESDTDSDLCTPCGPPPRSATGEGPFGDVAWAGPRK
KCNQ2 inh = KCNQ2 (rat) channel inhibition; O88943; CHO-K1 KCNQ2, FluxOR thallium flux, 20 min; stronger effect = lower value; 310,000 compounds, 1.1% hits; AID 2156; B-score at 10 µM;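 active = fluorescence ratio B-score at most minus 3 library SDs, with starting brightness B-score within 2 library SDs, cut at about -5.5 in these data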
Large screens that a line does not name were inactive. Hits are enriched below; roughly 1.6% of the tested compounds scored in any of these assays.

CN1CCN(c2sc(S(C)(=O)=O)nc2S(=O)(=O)c2ccc(Cl)cc2)CC1	none (no result: KCNQ2 pot)
Cc1ccc(N2C(=O)N(CC(=O)Nc3ccccc3C)C(=O)C2C)cc1 (centres undefined)	none (no result: KCNQ2 pot)
O=c1[nH]c(CSc2nnc3ccccn23)nc2cc(C(F)(F)F)ccc12	none
N#C/C(=C\c1ccco1)C(=O)NCC1CCCO1 (centres undefined)	none (no result: KCNQ2 pot)
CCC(C)(C)n1nnnc1C(C(C)C)N(Cc1cccnc1)Cc1ccco1 (centres undefined)	none (no result: KCNQ2 pot)
O=C(CSc1nc2ccccc2c(=O)n1Cc1ccccc1)Nc1ccc(Br)cc1C(=O)O	none
COc1ccc(C(=S)N2CCN(c3cccc(Cl)c3)CC2)cc1	none (no result: KCNQ2 pot)
CCC1=NN(C(=O)c2ccccc2Br)C(O)(c2ccc(Br)cc2)C1 (centres undefined)	KCNQ2 pot 14
CCS(=O)(=O)N1CCCC(C(=O)NCc2cccc(OC)c2)C1 (centres undefined)	none
O=C(Nc1ccc(F)cc1)C1CCN(S(=O)(=O)c2cccc3nonc23)CC1	none
O=C(CCc1ccccc1)NC(=S)Nc1cc(C(F)(F)F)ccc1N1CCOCC1	KCNQ2 inh -6.2
COc1ccccc1NC(=O)CC1S/C(=N/N=C2\CCCc3ccccc32)NC1=O (centres undefined)	none (no result: KCNQ2 pot)
CCOc1ccc(NC(=O)c2ccccc2NC(=O)c2cccnc2)cc1	none
C/C(CC(C)C)=N\NS(=O)(=O)c1ccc(C)c([N+](=O)[O-])c1	none (no result: KCNQ2 pot)
COc1ccc(S(=O)(=O)N2CCCCCC2)cc1NC(=O)c1c2c(nc3ccccc13)CCN(Cc1ccccc1)C2	none (no result: KCNQ2 pot)
Clc1ccc(SCc2cc(-c3ccc(Cl)cc3)on2)cc1	KCNQ2 inh -7.5
Cc1cccc(N2CCN(C(=O)CSCc3c(C)noc3C)CC2)c1C	KCNQ2 inh -6
CCc1nc2ccccc2c(C(=O)Nc2cccc(C)c2)c1C	none (no result: KCNQ2 pot)
Cc1ccc(C(=O)COC(=O)C2CC3CCCC(C2)C3=O)cc1[N+](=O)[O-] (centres undefined)	none (no result: KCNQ2 pot)
O=C(NC(Cc1ccccc1)C(=O)O)c1cccnc1Cl (centres undefined)	none (no result: KCNQ2 pot)
CCCn1c(NCc2ccc3c(c2)OCO3)nc2ccccc21	none (no result: KCNQ2 pot)
CCCCCCn1c(C)nc2c(c1=O)c1nc3ccccc3nc1n2/N=C/c1ccco1	none (no result: KCNQ2 pot)
O=C(OCc1ccc(Cl)c(Cl)c1)c1ccccn1	none
O=C(NCc1ccco1)c1ccc(-c2ccc(Cl)cc2)o1	none (no result: KCNQ2 pot)
COc1cccc(C(=O)Nc2ccc3c(cc2=O)[C@@H](NC(C)=O)CCc2cc(OC)c(OC)c(OC)c2-3)c1	none (no result: KCNQ2 pot)
N#Cc1c(NC(=O)c2cccc(S(=O)(=O)Nc3ccc(C(=O)O)cc3)c2)sc2c1CCCC2	none
COC(=O)C1=C(C(=O)OC)[C@@H]2N(C)c3ccc(OC)cc3[C@@]23C[C@@H](C(=O)OC)N(C(=O)c2cccs2)C3=N1	none (no result: KCNQ2 pot)
Cc1ccc(C(c2ccc(C)o2)c2cccc([N+](=O)[O-])c2O)o1	none (no result: KCNQ2 pot)
Cc1ccc2c(c1)cc(CN(CCc1ccccc1)C(=O)N1CCOCC1)c1nnnn12	none (no result: KCNQ2 pot)
COc1cc(Cl)c(C)cc1Nc1ncccn1	none
COc1ccc(OCCCC(=O)OC(C)C(=O)Nc2ccc(S(N)(=O)=O)cc2)cc1 (centres undefined)	none
CCc1ccccc1Nc1nc(N)nc(CSCC(=O)Nc2ccc(C)c(C)c2)n1	KCNQ2 pot 19
CCn1c(CC(=O)Nc2cccc(Cl)c2Cl)nnc1SCCOc1ccc(OC)cc1	KCNQ2 inh -6.11
Cn1c(N2CCN(C(c3ccccc3)c3ccccc3)CC2)nc2ccccc21	KCNQ2 inh -12.5
Cc1ccc(Cl)cc1N1CCN(C(=O)c2cn(C)c(=O)c3c2c2ccccc2n3C)CC1	KCNQ2 inh -7.5
CCN1C(=O)C(CC(=O)Nc2ccc(OC)cc2)N(CCc2ccc(F)cc2)C1=S (centres undefined)	KCNQ2 inh -7.5
Cc1ccsc1/C=C1/NC(=O)N(Cc2ccc(F)cc2)C1=O	none (no result: KCNQ2 pot)
Cc1ccc(C(=O)NCCOC23CC4CC(CC(C4)C2)C3)cc1	KCNQ2 inh -6.03
CN(C)c1cccc(C(=O)OCC(=O)Nc2ccccc2-c2ccccc2)c1	none
CC(=O)Nc1ccc(S(=O)(=O)NCCC(=O)NCc2ccncc2)cc1	none (no result: KCNQ2 pot)
COc1cccc(NC(=O)c2cccs2)c1	none
Clc1cccc2c1Sc1ccccc1CC2N1CCNCC1 (centres undefined)	KCNQ2 inh -7.9
COc1ccc(NC(=O)c2nn(C34CC5CC(CC(C5)C3)C4)cc2[N+](=O)[O-])cc1	none
Cc1cccc(CSCCNC(=O)COc2ccc(Cl)cc2)c1	none (no result: KCNQ2 pot)
CCCCNC(=S)Nc1ccc(OC)nc1	none
COc1ccc2c(c1)O[C@H](c1ccc3c(c1)OCO3)[C@@H](OC(=O)N[C@H](C)C1CCCCC1)C2=O	none (no result: KCNQ2 pot)
CCCCn1c(N)c(N(CC(C)C)C(=O)CSc2nnc(C)n2-c2ccc(OC)cc2)c(=O)[nH]c1=O	none
Cc1onc(-c2c(F)cccc2Cl)c1C(=O)OCC(=O)NC(c1ccccc1)c1ccccc1	KCNQ2 inh -5.6
COc1ccc(C2CC(c3ccccc3)=NN2C(=O)c2ccc(F)cc2)cc1 (centres undefined)	none
CS(=O)(=O)c1ccc(C(=O)NC(Cc2ccccc2)c2ccccc2)cc1 (centres undefined)	none (no result: KCNQ2 pot)
Cc1ccc(S(=O)(=O)N2CCN(CC(=O)NC3CCCc4ccccc43)CC2)c(C)c1 (centres undefined)	KCNQ2 inh -6.1
Cc1ccccc1Cn1c(CN2CCc3ccccc3C2)nc2c1c(=O)n(C)c(=O)n2C	KCNQ2 inh -6.1
C/C(=N\NC(=O)c1cc(-c2ccc(C)s2)[nH]n1)c1ccco1	none
CN(C)c1nc(NCc2ccccc2)nc(N/N=C/c2ccccc2F)n1	none (no result: KCNQ2 pot)
C=CCOc1c(Br)cc(CNc2ccc(NC(=O)C(C)C)cc2)cc1OCC	KCNQ2 pot 8.3
Cc1cc(OCc2cc(C(=O)N(C)CCOc3ccccc3)no2)cc(C)c1Cl	KCNQ2 inh -5.7
CC(C)Oc1ccc(/C(O)=C2/C(=O)C(=O)N(CCN3CCNCC3)C2c2cccc([N+](=O)[O-])c2)cc1 (centres undefined)	none
CCC(CO)n1c(SCc2cc(=O)oc3cc(C)ccc23)nc2ccccc2c1=O (centres undefined)	KCNQ2 inh -7.65
NC(=NC(=O)c1ccccc1)N1CCN(C(c2ccccc2)c2ccccc2)CC1	none (no result: KCNQ2 pot)
CN(C)S(=O)(=O)c1cc(NC(=O)CSc2nn(-c3ccc(Cl)cc3)c(=S)s2)ccc1Cl	none (no result: KCNQ2 pot)
CCCCC1(CO)C(=O)N(c2ccccc2)N(c2ccccc2)C1=O	none
CCOC(=O)c1ccc(N=c2sc(C(=O)OC)cc(=O)n2Cc2ccc3c(c2)OCO3)cc1	KCNQ2 inh -5.94
C/C(=C\C(=O)c1ccccc1)NNc1nc2ccccc2s1	KCNQ2 inh -5.7
CCOC(=O)c1c(C)[nH]c(C(=O)OCc2csc(CC(=O)Nc3ccccc3C)n2)c1C	none
Cc1cccc(C)c1OCc1nc2ccccc2[nH]1	KCNQ2 inh -5.7
COc1ccccc1CN(C)C(=O)c1sccc1-c1ccccc1	KCNQ2 inh -6.5
COc1ccccc1N1CCN(C(=O)c2ccc3[nH]c(C)c(C)c3c2)CC1	none (no result: KCNQ2 pot)
CC(C)c1ccc(CNC(=O)C(=O)NCCCn2ccnc2)cc1	none (no result: KCNQ2 pot)
COc1c(Cl)cc(-c2noc(C)c2C(=O)NCc2ccc3c(c2)OCO3)cc1Cl	KCNQ2 pot 14
CCCCNC(=S)N/N=C/C1=CCC2CC1C2(C)C (centres undefined)	KCNQ2 pot 5.4
O=C(NCC(c1ccco1)N1CCc2ccccc21)C(=O)Nc1ccccc1F (centres undefined)	none (no result: KCNQ2 pot)
OCCC1CN(CC2CCCCC2)CCN1CC1CCCCC1 (centres undefined)	KCNQ2 pot 6.77
Cc1ccc2c(C)c(C(=O)N3CCC(O)(c4ccccc4)CC3)oc2c1C	KCNQ2 inh -5.9
COc1cc(C)nc(NCc2ccccc2)n1	none (no result: KCNQ2 pot)
CS(=O)(=O)c1ccc(C(=O)NC2CCCc3ccccc32)cc1 (centres undefined)	none
O=C(c1cc(-c2cccc(Br)c2)nc2ccccc12)N1CCCC1	none (no result: KCNQ2 pot)
CC(Oc1ccc(Cl)cc1Cl)C(=O)NN=C1CCN(C)CC1 (centres undefined)	none
